Results on 23 molecules are retold here after PubChem BioAssay AID488932 (Broad Institute, 2010).

Results with a measured potency or affinity are listed apart. A number with no mark means an inactive call.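 How the source made its calls: active means growth signal falls, with fitted half-maximal dose at most ten times the top valid dose; inconclusive means flat curve with a partial drop, or a poorly fitting curve; inactive means the rest, including compounds that raise signal.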

The experiment can be described thus: Candida albicans growth inhibition, agent alone, dose response, counter-screen for reversing antifungal drug resistance, CaCi-2 strain, no fluconazole, dry powder, set 4 (AID 488932). The conditions noted are these: C. albicans CaCi-2 (fluconazole-resistant clinical isolate) growth, Alamar Blue, 48 h; series mostly up to 26 µM; activity change, negative = inhibition: at the top concentration. A general note: The purpose of a counterscreen is to sort out artefacts and off-target activity.
On to `O=C(Nc1ccc(Cl)cc1)N1CCN(c2ccnc3cc(Cl)ccc23)CC1`, for which the “activity change, negative = inhibition” value is -46.6%.

In the case of `COc1ccc(OC)c2c(C)cc(N3CCN(C(=O)c4ccc(Cl)cc4)CC3)nc12`, the “activity change, negative = inhibition” value is -17.5%.

`O=C(c1ccc(Cl)cc1)C1CCN(c2ccnc3cc(Cl)ccc23)CC1`: the “activity change, negative = inhibition” value was 18.3%.

As for `O=C(c1ccc(Cl)cc1)N1CCN(c2ncnc3ccccc23)CC1`, the “activity change, negative = inhibition” value is -21.6%.

Regarding `O=C(C1CCC1)N1CCN(c2ccnc3cc(Cl)ccc23)CC1`, the “activity change, negative = inhibition” value is 58.1%.

Turning to `O=C(c1ccc(Cl)cc1)N1CCN(c2ccnc3ccccc23)CC1`, the “activity change, negative = inhibition” value is 35.2%.

For the molecule `CC1CN(c2ccnc3cc(Cl)ccc23)CCN1C(=O)c1ccc(Cl)cc1` (stereo not drawn), the “activity change, negative = inhibition” value is 36%.

For the molecule `O=C(c1ccc(Cl)cc1)N1CCN(c2nc3ccccc3s2)CC1`, the “activity change, negative = inhibition” value is 15%.

With `COc1cccnc1N1CCN(C(=O)c2ccc(Cl)cc2)CC1`, the “activity change, negative = inhibition” value was 23.9%.

Consider `O=C(c1ccc(Cl)cc1)N1CCN(c2nc3ccccc3o2)CC1`, for which the “activity change, negative = inhibition” value is 16.5%.

`O=C(c1ccc(Cl)nc1)N1CCN(c2ccnc3cc(Cl)ccc23)CC1`: the “activity change, negative = inhibition” value was 51%.

Regarding `O=C(c1ccc(Cl)cc1)N1CCNCC1`, the “activity change, negative = inhibition” value is 84.1%.

For the molecule `COc1ccc(C(=O)N2CCN(c3ccnc4cc(Cl)ccc34)CC2)cc1`, the “activity change, negative = inhibition” value was 30.7%.

As for `O=C(c1ccc(F)cc1)N1CCN(c2ccnc3cc(Cl)ccc23)CC1`, the “activity change, negative = inhibition” value was 20.7%.

Consider `O=C(Nc1ccc(C(F)(F)F)cc1)N1CCN(c2ccnc3cc(Cl)ccc23)CC1`, for which the “activity change, negative = inhibition” value is 4.41%.

`COc1cccc2c(N3CCN(C(=O)c4ccc(Cl)cc4)CC3)cc(C)nc12`: the “activity change, negative = inhibition” value is 60.5%.

Turning to `CC(C)CC(=O)N1CCN(c2ccnc3cc(Cl)ccc23)CC1`, the “activity change, negative = inhibition” value was 44.8%.

In the case of `O=C(c1ccc(Cl)c(Cl)c1)N1CCN(c2ccnc3cc(Cl)ccc23)CC1`, the “activity change, negative = inhibition” value was 19.6%.

As for `O=C(c1ccc(Cl)cn1)N1CCN(c2ccnc3cc(Cl)ccc23)CC1`, the “activity change, negative = inhibition” value was 70.8%.

Regarding `CCCC(=O)N1CCN(c2ccnc3cc(Cl)ccc23)CC1`, the “activity change, negative = inhibition” value is 37%.

Take `O=C(c1ccc(Cl)cc1)N1CCN(c2ccncc2)CC1`: the “activity change, negative = inhibition” value was 9.56%.

For `O=C(c1ccc(Cl)cc1)N1CCN(c2ncccn2)CC1`, the “activity change, negative = inhibition” value is 15.2%.

Consider `O=C(c1ccccc1Cl)N1CCN(c2ccnc3cc(Cl)ccc23)CC1`, for which the “activity change, negative = inhibition” value is 20.5%.
